In all, about 39,000 compounds went through this assay and about 3,300 (8.5%) were called active. Only a selection was taken, and actives are over-represented in it overall.
Test system: HepG2
Assay: cytotoxicity call (relative viability < 0.9)
Conditions: 10 µM

SMILES	cytotoxicity call
CC1=CC[C@H](C(C)(C)O)CC1	inactive
C[C@@H]1CCCCO[C@@H](CN(C)Cc2ccc(C(=O)O)cc2)[C@H](C)CN([C@@H](C)CO)C(=O)c2cc(NS(=O)(=O)c3ccc(F)cc3)ccc2O1	inactive
Cc1ccc2c(N)[nH]nc2n1	inactive
C[C@H]1CN([C@@H](C)CO)C(=O)c2cc(NS(=O)(=O)c3ccc(F)cc3)ccc2O[C@H]1CN(C)Cc1ccc(Oc2ccccc2)cc1	inactive
C=CCC[C@H](Cc1ccc(F)cc1)C(=O)OC[C@H](Cc1c[nH]c2ccccc12)NC(=O)[C@H](CC=C)CC(=O)N(CCO)Cc1ccccc1	inactive
Cc1ccccc1-c1ccc2c(c1)O[C@@H](CN(C)C(=O)Nc1ccc(C(F)(F)F)cc1)[C@H](C)CN([C@H](C)CO)S2(=O)=O	inactive
O=C1OC2(c3ccccc31)c1cc(I)c(O)c(I)c1Oc1c2cc(I)c(O)c1I	active
C[C@H](CO)N1C[C@H](C)[C@H](CN(C)Cc2ccc(Oc3ccccc3)cc2)Oc2ccc(NC(=O)Nc3ccccc3)cc2CC1=O	inactive
COc1ccccc1C#Cc1ccc2c(c1)O[C@H](CN(C)Cc1cccnc1)[C@@H](C)CN([C@@H](C)CO)S2(=O)=O	inactive
C[C@H](CO)N1C[C@H](C)[C@H](CN(C)Cc2ccccc2)Oc2ccc(NC(=O)Cn3cnnn3)cc2CC1=O	inactive
Cn1c(=O)c2c(nc(S(C)(=O)=O)n2C)n(C)c1=O	active
C[C@H](CO)N1C[C@H](C)[C@@H](CN(C)Cc2ccc3c(c2)OCO3)OCCCC[C@H](C)Oc2ccc(NS(=O)(=O)c3ccccc3)cc2C1=O	inactive
CO[C@@H]1CN(C)C(=O)c2ccc(NC(=O)c3cc(C)on3)cc2OC[C@@H](C)N(C(=O)C2CCC2)C[C@H]1C	inactive
C[C@@H]1CCCCO[C@H](CN(C)Cc2ccc(C(=O)O)cc2)[C@@H](C)CN([C@H](C)CO)C(=O)c2cc(NC(=O)C3CCCCC3)ccc2O1	inactive
COc1ccc(S(=O)(=O)Nc2ccc3c(c2)C(=O)N([C@@H](C)CO)C[C@@H](C)[C@H](CN(C)Cc2ccc(Cl)c(Cl)c2)OCCCC[C@@H](C)O3)cc1	active

Reference: the antibiotic and cytotoxicity screens of Wong et al. (2023)
